# The entries come from a sample that favours hits as a whole.
# Shiga toxin inh: inhibitors of Shiga toxin in Vero cells | Vero cells, Shiga toxin protein synthesis inhibition reporter | inhibition, % at 38.7 µM | 290,000 compounds, 9.2% hits | AID 2315; in the data active = inhibition mostly above about 28%, no sharp cut-off; inactive = mostly below about 43%; also: 0% is about no effect
# Giardia FBPA inh: Giardia lamblia aldolase inhibition. purified Giardia FBPA. Potency, µM (titrated, usually from 59.6 µM), for inactives: at the top dose activity, negative = inhibition, hits mostly inhibitors. 290,000 compounds, 0.71% hits. AID 2451; also: potency is read from the fitted curve at half-maximal effect; % is scaled to controls: 0 for no effect and ±100 for the full control effect; nearly all actives have a fitted effect of over 55% in size
#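 Giardia FBPA (40 nM reagent) was preincubated 10 min at RT with compound (up to 57.5 uM final), then substrate plus GAPDH/TPI/NAD/arsenate coupling system with diaphorase/resazurin was added; resorufin fluorescence (525/598 nm) was read after 20 min.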
# CHX counter: counter-screen hit for Shiga toxin inhibitors, cycloheximide | cell reporter, cycloheximide protein synthesis inhibition counterscreen | max response, % | 300,000 compounds, 12% hits | AID 2314; in the data active = max response mostly above about 13%, no sharp cut-off; inactive = mostly below about 14%; also: read at 38.3 µM for the half of the compounds with a filed dose; 0% is about no effect
# LmPK inh: LmPK (Leishmania mexicana) enzyme inhibition; purified LmPK, Kinase-Glo ATP luminescence, 1 h; Potency, µM (series often up to 57.5 µM), inactives show at the top dose activity change, negative = inhibition, most hits filed as inhibitors; 290,000 compounds, 0.37% hits; AID 1721; also: potency is read from the fitted curve at half-maximal effect; % is scaled to controls: 0 for no effect and ±100 for the full control effect
# Target sequence (Q27686 whole entry, looked up): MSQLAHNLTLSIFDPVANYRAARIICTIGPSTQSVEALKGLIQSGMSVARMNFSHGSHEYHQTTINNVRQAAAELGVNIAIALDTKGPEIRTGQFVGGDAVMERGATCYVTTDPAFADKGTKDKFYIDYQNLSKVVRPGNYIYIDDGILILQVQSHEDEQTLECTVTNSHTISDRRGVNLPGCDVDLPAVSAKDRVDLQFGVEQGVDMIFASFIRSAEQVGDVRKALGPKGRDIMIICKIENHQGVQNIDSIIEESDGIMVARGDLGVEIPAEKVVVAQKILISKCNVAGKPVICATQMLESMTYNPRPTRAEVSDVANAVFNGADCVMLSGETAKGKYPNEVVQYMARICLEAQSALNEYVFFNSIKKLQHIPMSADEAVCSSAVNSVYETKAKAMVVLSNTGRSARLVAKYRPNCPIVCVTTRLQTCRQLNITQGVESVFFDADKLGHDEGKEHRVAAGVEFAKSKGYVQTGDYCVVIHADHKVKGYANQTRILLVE
#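 Kinase-Glo luminescence read after 1 h RT reaction of 0.1 nM LmPK with 0.5 mM PEP and 0.1 mM ADP. Activity scaled between uninhibited and enzyme-free controls.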
# Sm TGR block: blocks Schistosoma mansoni thioredoxin glutathione reductase; Q962Y6; purified TGR, DTNB reduction, TNB absorbance 405 nm; Potency, µM (highest dose often 114 µM), for the others: top-dose activity change, negative = inhibition, hits mostly inhibitors; 360,000 compounds, 3% hits; also: potency is read from the fitted curve at half-maximal effect; % is scaled to controls: 0 for no effect and ±100 for the full control effect; nearly all actives have a fitted effect of over 60% in size
#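 First, TGR (20 nM dispensed) and NADPH were mixed with compound. Second, a 15 min room-temperature incubation followed. Third, further NADPH and then DTNB were added to start the reaction. Finally, TNB absorbance was monitored kinetically.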
# Tb PYK inh: blocks Trypanosoma brucei pyruvate kinase. TbPYK enzyme, Kinase-Glo Plus ATP luminescence, 45 min. Potency, µM (doses to about 76.8 µM), for the others: at the top dose activity, negative = inhibition, actives largely listed as inhibitors. 410,000 compounds, 0.12% hits; also: potency is read from the fitted curve at half-maximal effect; % is scaled to controls: 0 for no effect and ±100 for the full control effect; nearly all actives have a fitted effect of over 50% in size
#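 In this concentration-response screen, enzyme-free wells defined baseline while DMSO plates tracked drift. Each reaction combined TbPYK, substrate, compound and 130 uM ADP for 45 min at room temperature. Kinase-Glo Plus luminescence gave the signal.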
# Numbers without * were called inactive; ? = inconclusive; · = not tested or not shown; + = active, no number; [ ] = remark or other dose. Unless noted, calls follow the shape of the dose curve; as a rule, active = well fitted curve in the direction sought with a large enough effect; inconclusive = small, poorly fitted or top-dose-only effect, or another doubt; inactive = no such curve, though single readings can be large; an effect the other way counts as inactive or inconclusive.
SMILES,Shiga toxin inh,Giardia FBPA inh,CHX counter,LmPK inh,Sm TGR block,Tb PYK inh
Cc1cc(C)nc(SCc2nnc(SCC(N)=O)n2Cc2ccco2)n1,-12.0,·,9.4,-2.2%,-0.4%,-18.5%
Cc1cc(C)cc(NC(=O)CCc2c(C)nn(-c3ccc(N4CCOCC4)nn3)c2C)c1,35.1,6.9%,26.1*,-3.6%,-7.4%,2.9%
Cc1ccc(NC(=O)CCc2c(C)nn(-c3ccc(N4CCCCC4)nn3)c2C)cc1F,71.0*,·,41.0*,0.9%,-12.7%,2.4%
Cc1ccc(NC(=O)CN(C)S(=O)(=O)c2cccs2)c(Br)c1,84.5*,6.7%,35.9*,2.5%,5.8%,-0.2%
CCc1c(C)sc(NC(=S)Nc2nc(C)cc(C)n2)c1C(=O)OC,-5.7,-0.4%,12.0,-0.3%,-18.2%,-7.7%
COC(=O)CCCC1=CC2=CC(=O)C(C)(OC(=O)c3cccs3)C(=O)C2=CN1CCc1c[nH]c2ccccc12 (stereo not given),0.6,0.446µM*,-2.3,-6.2%[11.5 µM],?,2.3%
COc1ccc2oc(=O)c(C(=O)N3CCN(C(=O)c4ccccc4)CC3)cc2c1,-10.4,-0.2%,-2.6,-4.3%,-7.7%,3.6%
CCC1CN(C(=O)N2CCC(C(=O)NCCc3ccccc3Cl)CC2)c2cc(C)ccc2O1 (stereo not given),·,·,·,·,13.9%,5.6%
Cc1cc(Br)ccc1NC(=O)CN(C)Cc1cccs1,48.3*,7.3%,27.9,-2.1%,9.7%,-3.8%
Cn1c(NCc2c(O)ccc3ccccc23)nc2ccccc21,33.3,-15.2%,6.9,6.6%,0.0%,0.7%
COc1ccc(-n2c(/C=C/c3cccc(C(F)(F)F)c3)nc3ccccc3c2=O)cc1Cl,·,·,·,·,3.8%,0.5%
O=C(CSc1ncnc2scc(-c3ccc(F)cc3)c12)c1ccc2c(c1)OCCO2,14.9,13.7%,15.8*,0.3%,3.5%,-4.0%
COc1cc(OC)c(NC(=O)C2CCN(S(=O)(=O)c3ccc4c(c3)CC(C)N4C(C)=O)CC2)cc1Cl (stereo not given),-4.1,-3.7%,17.1*,0.7%,-3.7%,3.2%
COc1ccccc1CNC(=O)Cc1c(C)c2c(cc(C)c3c(C)coc32)oc1=O,·,·,·,·,-4.1%,-2.8%
Cc1cccc(CSc2cn(CC(=O)N3CCCCCC3)c3ccccc23)c1,·,·,·,·,2.0%,-8.1%
O=C(c1cc2ncc(Br)cn2n1)N1CCN(C(=O)c2ccco2)CC1,-4.5,-0.9%,-3.7,5.2%,?,-15.6%
COc1cccc(CC(=O)Nc2nc(C)cs2)c1,71.6*,-2.2%,42.7*,0.1%,0.7%,-2.2%
Cc1ccc(N2C(=O)C(Cl)=C(Nc3c(C)n(C)n(-c4ccccc4)c3=O)C2=O)cc1,28.3,4.3%,9.5,1.3%,8.91µM*,-11.0%
Cc1ccn2cc(C(=O)N3CCCC(Nc4ccc(F)cc4)C3)nc2c1 (stereo not given),22.0,-3.3%,8.1,-2.2%,-7.6%,-2.6%
O=C(c1cc2ccccn2n1)N1CCN(Cc2ccccc2)CC1,62.9,-18.0%,58.5*,5.9%,-7.1%,-2.8%
Cc1cccc(NC(=O)Cc2c(F)cccc2Cl)n1,112.4*,4.5%,28.2*,-1.1%,-11.4%,-5.3%
COc1ccc(/C=N/N=C/c2ccc(OC)c(OC)c2)cc1OC,-4.1,1.7%,-4.1,-10.6%,-3.3%,3.8%
COc1ccccc1CCNC(=O)C(=O)NCC(c1ccco1)S(=O)(=O)c1ccc(F)cc1 (stereo not given),·,·,·,·,17.8µM*,-15.7%
CCc1ccc2oc(-c3ccc(C)c(NC(=O)c4ccc(C#N)cc4F)c3)nc2c1,·,·,·,·,6.4%,-9.4%
Cc1ccc(-n2c(=O)c3ccc(C(=O)NCc4ccccc4Cl)cc3n(CC(=O)Nc3cccc(F)c3)c2=O)cc1,·,·,·,·,3.6%,-0.4%
SMILES,Shiga toxin inh,Giardia FBPA inh,CHX counter,LmPK inh,Sm TGR block,Tb PYK inh
CCCCCN(C(=O)NC(=O)Nc1ccc(C)cc1C)S(C)(=O)=O,23.5,0.9%,-4.5,10.3%,5.9%,0.4%
COCCN(C(C)=O)c1nnc(-c2ccccn2)s1,39.0,-2.2%,18.4*,-0.1%,-1.8%,-1.3%
COc1ccc2cc(C(=O)C3CCCN(C(=O)c4ccnn4C)C3)ccc2c1 (stereo not given),39.3*,5.2%,17.6,-2.4%,-8.7%,2.2%
Cc1ccc(-c2nc(-c3nccc4ccccc34)oc2-c2ccccc2)cc1,97.7*,-13.8%,22.4*,-5.8%,-3.2%,3.4%
Fc1ccc(-c2csc(/C=C/c3ccc4c(c3)OCO4)n2)cc1,38.6*,1.2%,20.5*,1.4%,8.0%,-1.4%
CC(C)N(C(=O)COC(=O)Cn1cnc2ccccc21)c1ccccc1,·,·,·,·,6.7%,-1.4%
Cc1cc2c(cc1C)-c1nnnn1C(C)(C)C2,59.0*,3.0%,16.7,-3.0%,1.7%,-7.5%
CCCC(=O)Nc1ccc(Cl)c(NC(=O)c2cccc(OC)c2)c1,-10.6,-1.6%,7.7,4.8%,8.91µM*,-3.5%
Cc1ccccc1C(=O)c1c[nH]c(C(=O)N=CN(C)C)c1,-13.0,-7.2%,-2.4,-3.1%,·,-2.7%
COc1ccc2c(c1)n([O-])c1c([n+]2=O)CCC1,-2.5,-25.5%,-1.8,0.2%,39.8µM*,5.5%
Nc1ccc(O)c2c1C(=O)c1ccccc1C2=O,36.1*,?,22.1*,-29.4%,-6.5%,-21.1%
O=C(CCS(=O)(=O)c1nc(-c2cccs2)cc(C(F)(F)F)n1)Nc1ccc(OC(F)(F)F)cc1,·,·,·,·,-5.6%,?
CCOc1ccc(C(c2c(NC(=O)c3ccccc3)sc(C)c2C)N2CCN(C)CC2)cc1 (stereo not given),31.2*,7.7%,16.1,-1.8%,-0.9%,-3.2%
O=C(N/N=C/c1ccc([N+](=O)[O-])s1)C(O)c1ccccc1 (stereo not given),14.2,?,16.2*,-3.4%,31.6µM*,-2.3%
Cc1cnc(C(=O)Nc2ccc3c(c2)CCC3)cn1,81.9*,-2.3%,39.0*,-21.8%,0.8%,2.2%
c1ccc2c(Nc3nc4c(s3)CCCC4)cccc2c1,111.9*,·,45.1*,-3.0%,?,?
CCC(Sc1nncn1C)C(=O)Nc1nnc(-c2ccccc2Cl)s1 (stereo not given),27.1,-4.1%,17.4*,2.2%,3.5%,-0.8%
Nc1nnc(SCCOc2ccc(Br)cc2)s1,36.8,-0.1%,18.4*,3.0%,-19.1%,0.4%
OCCC1CCCCN1CC(O)COCc1ccc(Cl)cc1 (stereo not given),-6.6,?,-1.9,-4.8%,-17.9%,4.4%
Cc1cc(C)nc(SCC(=O)Nc2ncc3c(n2)CC(C)(C)CC3=O)n1,26.4,-2.8%,-4.0,-6.1%,0.0%,6.3%
CCOC(=O)C1(Cc2cccc(Cl)c2)CCCN(C(=O)c2ccnn2C)C1 (stereo not given),40.6*,·,49.6*,-2.6%,-0.3%,-8.8%
Cc1cc(C)cc(OCC(=O)Nc2cc(C)on2)c1,-7.1,4.6%,-2.4,4.0%,12.9%,-0.9%
CC(=O)Nc1ccc2nc(NC(=O)COc3ccccc3)sc2c1,25.0,0.3%,15.0,3.3%,-1.5%,-1.3%
C/C=C/C1=Cc2ccccc2C(CC(=O)OC)N1C(=O)OC (stereo not given),·,2.8%[12.9 µM],·,-1.2%[11.5 µM],·,·
